In ChEMBL document CHEMBL1157539, “Thousands of chemical starting points for antimalarial lead identification” (Nature, 2010):
Several values for one entry are separate records, joined by “and”; a condition that tells them apart may be missing. Equal values may be shown once.

Columns and labels:
Assay type in all cases: functional
Plasmodium falciparum [1] = experiment: GSK_TCMDC: Inhibition of Plasmodium falciparum 3D7 in whole red blood cells, using parasite LDH activity as an index of growth. Test compounds present at 2uM
Plasmodium falciparum [2] = experiment: GSK_TCMDC: Inhibition of Plasmodium falciparum Dd2 in whole red blood cells, using parasite LDH activity as an index of growth. Test compounds present at 2uM
HepG2 = experiment: GSK_TCMDC: Percent inhibition of human HepG2 cell line. Test compounds present at 10uM.

| SMILES | Inhibition (Plasmodium falciparum [1]) | Inhibition (Plasmodium falciparum [2]) | Inhibition (HepG2) |
| --- | --- | --- | --- |
| Cc1cccc(NC(=O)N(Cc2cc3cc(C)cc(C)c3[nH]c2=O)C2CC2)c1 | 97% | 94% | 3% |
| COCc1ccccc1C(=O)NCCOc1cc(C)cc(C)c1 | 96% | 95% | 26% |
| CN(C)CCC(O)C=C(c1ccc(Cl)cc1)c1ccc(Cl)cc1 (configuration not stated) | 93% | 85% | 33% |
| Cn1nc(-c2ccc(CN[C@@H]3CCc4ccc(O)cc43)cc2)c2cnc(NCCCN3CCCC3)nc21 | 100% | 61% | 8% |
| Cc1cc(NCCc2ccccc2)nc(N/C(=N/CC(=O)OC(C)(C)C)Nc2ccc(C(F)(F)F)cc2)n1.I | 100% | 97% | 23% |
| CN1CC(c2ccccc2)c2cc(O)c(CN3CCCCC3)cc2CC1Cc1ccccc1.Cl (configuration not stated) | 99% | 99% | 0% |
| COc1ccc(CN2CCC(Oc3cccc(NC(=O)c4ccc(C(F)(F)F)cc4)c3)CC2)cc1.O=C(O)C(F)(F)F | 95% | 20% | 35% |
| Cc1cnc(C(=O)Nc2cccc(-c3ccc(-c4nc5cc(C(F)(F)F)ccc5[nH]4)s3)c2)cn1 | 86% | 14% | 35% |
| Cc1cc(NC(=O)Nc2cccc(Cl)c2Cl)c2ccccc2n1 | 96% | 25% | 0% |
| O=C(CCc1c[nH]cn1)Nc1ccc(-c2ccc(-c3nc4cc(F)ccc4[nH]3)cc2)cc1 | 99% | 58% | 26% |
| COc1ccc2ncc(F)c(CCN3CC(O)C(CNCc4nc5c(cc4Cl)OCC(=O)N5)C3)c2n1.Cl (configuration not stated) | 93% and 90% | 23% and 15% and 30% | 12% and 13% and 5% |
| CCN1CCC(N(Cc2ccc(-c3ccc(C(F)(F)F)cc3)cc2)C(=O)Cn2c(CCc3cccc(F)c3F)cc(=O)c3ccc(OCc4ccccc4)cc32)CC1.O=C(O)C(O)C(O)C(=O)O | 100% | 86% | 60% |
| O=C(/C=C/c1cccc2ccccc12)NCCCCCN1CCC(c2c[nH]c3ccccc23)CC1 | 92% | 6% | 55% |
| COc1ccc2nccc(NCC3(O)CCN(CCc4ccc5c(c4)OCCO5)CC3)c2n1.Cl | 100% | 87% | 35% |
| COc1ccc(NC2=C(c3ccccc3)C(=O)c3ccccc32)cn1 | 96% | 84% | 0% |
| Cc1cccc2nc(-c3cccc(-c4ccc(NC(=O)Nc5cccc(C#N)c5)cc4)c3)[nH]c12 | 100% | 91% | 50% |
| Cc1cc(N(C)C)nc(Nc2ccc(NC(=O)COc3ccccc3)cc2)n1 | 100% | 67% | 15% |
| Cc1ccc(F)c(OCC2CCN(c3ncc(C(=O)NC4CC4)cc3Cl)CC2)c1 | 96% | 95% | 9% |
| COc1ccc(N2C(N)=NC(N)=NC2(C)C)cc1.Cl | 94% | 29% | 0% |
| CC(CN1CCN(C)CC1)C(=O)Nc1ccc(-c2ccc(-c3nc4cc(C(F)(F)F)ccc4[nH]3)cc2)cc1 (configuration not stated) | 100% | 100% | 19% |
| CCc1cn2c3c(cc(C(=O)N[C@@H](Cc4ccccc4)[C@H](O)CNC4CCCCC4)cc13)N(CC)S(=O)(=O)CC2.O=CO | 98% | 98% | 8% |
| CNC(=O)c1cnc(Nc2ccc(N3CCOCC3)cc2)nc1Nc1cccc(OC)c1.O=C(O)C(F)(F)F | 96% | 41% | 2% |
| O=C(Nc1ccc(Cl)c(Cl)c1)N1CCC(CNCc2cccc([N+](=O)[O-])c2)CC1.O=C(O)C(F)(F)F | 98% | 6% | 13% |
| CCOCCCNc1sc(S(=O)(=O)c2ccccc2)nc1S(=O)(=O)c1ccc(C)cc1 | 96% | 87% | 0% |
| CCOc1ccc(NC(=O)c2cccc(CN3CCCN(Cc4cccc(O)c4)CC3)c2)cc1.O=C(O)C(F)(F)F | 95% | 23% | 22% |

| SMILES | Inhibition (Plasmodium falciparum [1]) | Inhibition (Plasmodium falciparum [2]) | Inhibition (HepG2) |
| --- | --- | --- | --- |
| COc1ccc2c(=NN=CC=Cc3ccccc3)cc(C)[nH]c2c1 | 99% | 56% | 18% |
| Cc1ccccc1-c1nc2c(CN3CCC(O)(c4ccccc4)CC3)c(O)ccc2[nH]1 | 92% | 61% | 27% |
| COCc1cccc(-c2cc(-c3ccc(S(C)(=O)=O)cc3)cnc2N)c1 | 98% | 88% | 10% |
| O=C(Nc1ccc(-c2nc3ccccc3[nH]2)cc1)c1cncc(Br)c1 | 95% | 49% | 35% |
| O=C(NCc1cccc(Br)c1)c1ccc(CNC2CCN(Cc3ccccc3)CC2)cc1.O=C(O)C(F)(F)F | 100% | 49% | 3% |
| O=C(Cc1cccc(Cl)c1)Nc1cccc(-c2c[nH]c3nc(Nc4ccccc4)ncc23)c1.O=C(O)C(F)(F)F | 99% | 70% | 5% |
| O=C(Nc1cccc(C(F)(F)F)c1)c1ccc(S(=O)(=O)NCC2CCN(CC3CCCCC3)CC2)cc1.O=C(O)C(F)(F)F | 100% | 49% | 24% |
| N#Cc1ccc(N(CCOc2ccc(Cl)c(Cl)c2)Cc2ccccc2C(F)(F)F)cc1C(F)(F)F | 90% | 57% | 13% |
| O=C(Nc1ccccc1F)NC1CCN(c2ccnc(Nc3ccc(F)cc3)n2)C1 (configuration not stated) | 95% | 74% | 0% |
| Cc1ccc(C(=O)Nc2ccc(Nc3ccnc4cc(-c5nccs5)ccc34)cc2O)cc1.Cl | 100% | 100% | 100% |
| CCN1CCN(C(=O)NC(C(=O)N2CCCC(COc3ccc(Cc4ccccc4)cc3)C2)c2cccs2)C(=O)C1=O (configuration not stated) | 95% | 87% | 12% |
| COc1cc2nc(NCCn3ccnc3C)nc(NCCc3ccccc3)c2cc1OC | 99% | 0% | 21% |
| CS(=O)(=O)c1ccc2nc(NC(=O)c3csnn3)sc2c1 | 90% | 95% | 3% |
| CC(=O)Nc1cccc(C(=O)Nc2cccc(-c3cccc(-c4nc5ccccc5[nH]4)c3)c2)c1 | 100% | 66% | 41% |
| COc1cc(SC)ccc1C(=O)N1CC(C)CC(C)C1 (configuration not stated) | 98% | 66% | 5% |
| CC(=O)N(C)c1cccc(C(=O)Nc2cccc(-c3cccc(-c4nc5cccc(C)c5[nH]4)c3)c2)c1 | 89% | 41% | 15% |
| CN1CCN(CC(=O)Nc2ccc(-c3ccc(-c4nc5cc(C(F)(F)F)ccc5[nH]4)s3)cc2)CC1 | 100% | 73% | 84% |
| Cc1ccc(NC(=O)c2ccc3ncccc3c2)cc1OC1CCN(CCC(C)C)C1.O=C(O)C(F)(F)F (configuration not stated) | 98% | 62% | 5% |
| O=C(Nc1ccc(S(=O)(=O)N2CCCC2)cc1)c1cc(-c2cccnc2)nc2ccc(Cl)cc12 | 97% | 95% | 4% |
| Nc1cccc(CNCc2cccc(-c3csc(-c4nc5ccccc5[nH]4)c3)c2)c1.O=C(O)C(F)(F)F | 100% | 63% | 13% |
| Cc1cc(CN2CC[C@H](NC(=O)c3ccc(Cl)c(Cl)c3)C2)ccc1OC1CCN(C)C1.O=C(O)C(F)(F)F (some centres not stated) | 100% | 24% | 71% |
| COc1ccc2ncc(Cl)c([C@H](O)CN3CCC(NCc4cc5c(cn4)OCCO5)CC3)c2c1.Cl | 100% | 100% | 10% |
| CN(C)CCn1c(N)c(-c2nc3ccccc3s2)c2nc(C#N)c(C#N)nc21 | 94% | 40% | 4% |
| CCOc1ccc(C(=O)Nc2cc(Br)c3c(c2)CNCC3)cc1C(F)(F)F.Cl | 98% | 22% | 15% |
